# Source: the supplement of paper PMC3342239
# Structures can show the parent of a compound that is named as a salt.
# Tested on: Saccharomyces cerevisiae
# Assay: fraction of cells in G1 phase (DNA content, flow cytometry); higher = more cells with unreplicated DNA (G1 delay)
# Conditions: temperature: 30 C; YPD; BY4741 PDR5+ SNQ2+; drug added to: actively dividing cells; 4.33 h
# Method: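 S. cerevisiae cultures in YPD at 30°C were treated with each drug of the Enzo FDA-approved library at 20 µg/ml (final µM given per drug). Cells were fixed after 6–7 h (S1) or 6 h (S2), or after 4.33 h for BY4741 (S3), then stained with SYTOX Green. %G1 is the Dean-Jett-Fox G1 peak area divided by the G1+G2/M peak areas, written as a fraction and averaged over at least two independent experiments. DMSO reference: mean ~0.49; >0.60 is called High G1 and <0.3876 Low G1. Scale: lower means mitotic delay.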
row,SMILES,fraction of cells in G1 phase
1,C[C@@H]1CC[C@H]2[C@@H](C)C(=O)O[C@@H]3O[C@@]4(C)CC[C@@H]1[C@]32OO4 [Artemisinin] (70.8367 µM),0.5
2,C#C[C@]1(O)CC[C@H]2[C@@H]3CCC4=CC(=O)CCC4=C3C=C[C@@]21CC [Gestrinone] (64.8457 µM),0.423
3,C[C@]12CC[C@H](O)CC1=CC[C@@H]1[C@@H]2CC[C@]2(C)C(=O)CC[C@@H]12 [Dehydroepiandrosterone] (69.34 µM),0.501
4,CC1C=CC=CCCC=CC=CC=CC=CC(OC2OC(C)C(O)C(N)C2O)CC2OC(O)(CC(O)C(O)CCC(O)CC(O)CC(O)CC(=O)OC(C)C(C)C1O)CC(O)C2C(=O)O (stereo not given) [Nystatin] (21.5955 µM),0.549

# Same assay, conditions: temperature: 30 C; YPD; JTY2953 pdr5 snq2 (sensitized); drug added to: actively dividing cells; 6 h
row,SMILES,fraction of cells in G1 phase
1,C[C@@H]1CC[C@H]2[C@@H](C)C(=O)O[C@@H]3O[C@@]4(C)CC[C@@H]1[C@]32OO4 [Artemisinin] (70.8367 µM),0.691
2,C#C[C@]1(O)CC[C@H]2[C@@H]3CCC4=CC(=O)CCC4=C3C=C[C@@]21CC [Gestrinone] (64.8457 µM),0.736
3,C[C@]12Cc3c[nH]nc3C[C@@H]1CC[C@@H]1[C@@H]2CC[C@@]2(C)[C@H]1CC[C@]2(C)O [Stanozolol] (60.8824 µM),0.497
4,C[C@]12CC[C@H](O)CC1=CC[C@@H]1[C@@H]2CC[C@]2(C)C(=O)CC[C@@H]12 [Dehydroepiandrosterone] (69.34 µM),0.719
5,CC1C=CC=CCCC=CC=CC=CC=CC(OC2OC(C)C(O)C(N)C2O)CC2OC(O)(CC(O)C(O)CCC(O)CC(O)CC(O)CC(=O)OC(C)C(C)C1O)CC(O)C2C(=O)O (stereo not given) [Nystatin] (21.5955 µM),0.699

# Same assay, conditions: temperature: 30 C; YPD; JTY2953 pdr5 snq2 (sensitized); drug added to: cultures diluted from stationary phase; 6-7 h
row,SMILES,fraction of cells in G1 phase
1,C[C@@H]1CC[C@H]2[C@@H](C)C(=O)O[C@@H]3O[C@@]4(C)CC[C@@H]1[C@]32OO4 [Artemisinin] (70.8367 µM),0.613
2,CNC(=O)Oc1ccc2c(c1)[C@]1(C)CCN(C)[C@@H]1N2C [Physostigmine sulfate] (72.6339 µM),0.472
3,CCCN1C[C@H](CSC)C[C@@H]2c3cccc4[nH]cc(c34)C[C@H]21 [Pergolide mesylate] (63.5937 µM),0.489
4,CN(C)C(=O)Oc1cc(OC(=O)N(C)C)cc(C(O)CNC(C)(C)C)c1 (stereo not given) [Bambuterol] (54.4293 µM),0.518
5,O=C([O-])Cc1ccccc1.[Na+] [Sodium phenylacetate] (126.475 µM),0.487
6,O=C1CC[C@@]2(O)[C@H]3Cc4ccc(O)c5c4[C@@]2(CCN3CC2CC2)[C@H]1O5 [Naltrexone HCl] (58.5805 µM),0.509
7,Cc1c(N)nc(C(CC(N)=O)NCC(N)C(N)=O)nc1C(=O)NC(C(=O)NC(C)C(O)C(C)C(=O)NC(C(=O)NCCc1nc(-c2nc(C(=O)NCCC[S+](C)C)cs2)cs1)C(C)O)C(O[C@@H]1O[C@@H](CO)[C@@H](O)[C@H](O)[C@@H]1O[C@H]1O[C@H](CO)[C@@H](O)[C@H](OC(N)=O)[C@@H]1O)c1cnc[nH]1 (stereo not given in full) [Bleomycin sulfate] (14.1285 µM),0.924
8,C#C[C@]1(O)CC[C@H]2[C@@H]3CCC4=CC(=O)CCC4=C3C=C[C@@]21CC [Gestrinone] (64.8457 µM),0.609
9,CCCC[N+]1(C)[C@@H]2C[C@@H](OC(=O)[C@H](CO)c3ccccc3)C[C@H]1[C@@H]1O[C@@H]12 (stereo not given in full) [Scopolamine n-butylbromide] (55.482 µM),0.488
10,CCCC(=O)OCC[N+](C)(C)C [Butyrylcholine Cl] (114.768 µM),0.504
11,C[C@]12Cc3c[nH]nc3C[C@@H]1CC[C@@H]1[C@@H]2CC[C@@]2(C)[C@H]1CC[C@]2(C)O [Stanozolol] (60.8824 µM),0.801
12,C[C@]12CC[C@H](O)CC1=CC[C@@H]1[C@@H]2CC[C@]2(C)C(=O)CC[C@@H]12 [Dehydroepiandrosterone] (69.34 µM),0.633
13,NCC1(CC(=O)O)CCCCC1 [Gabapentin] (116.794 µM),0.543
14,C=C1C[C@@H]2[C@H](CC[C@]3(C)C(=O)CC[C@@H]23)[C@@]2(C)C=CC(=O)C=C12 [Exemestane] (67.4764 µM),0.567
15,CC(C)(C)NCC(O)c1ccccc1Cl (stereo not given) [Tulobuterol] (87.8208 µM),0.493
16,C[N+](C)(C)CCCCCCCCCC[N+](C)(C)C [Decamethonium 2Br] (77.371 µM),0.472

row,SMILES,fraction of cells in G1 phase
1,O=P1(NCCCl)OCCCN1CCCl (stereo not given) [Ifosfamide] (76.6021 µM),0.489
2,CC(C)c1cccc(C(C)C)c1O [Propofol] (112.185 µM),0.511
3,CCN(C)C(=O)Oc1cccc([C@H](C)N(C)C)c1 [Rivastigmine] (79.8902 µM),0.504
4,C=CCN1CC[C@]23CCCC[C@H]2[C@H]1Cc1ccc(O)cc13 [Levallorphan tartrate] (70.5673 µM),0.476
5,CC1C=CC=CCCC=CC=CC=CC=CC(OC2OC(C)C(O)C(N)C2O)CC2OC(O)(CC(O)C(O)CCC(O)CC(O)CC(O)CC(=O)OC(C)C(C)C1O)CC(O)C2C(=O)O (stereo not given) [Nystatin] (21.5955 µM),0.665
6,C[C@]12CCC(=O)C(O)=C1CC[C@@H]1[C@@H]2CC[C@]2(C)C(=O)CC[C@@H]12 [Formestane] (66.1338 µM),0.566
7,NCCCNCCSP(=O)(O)O [Amifostine] (93.3599 µM),0.512
8,C#CCN(C)C(C)Cc1ccccc1 (stereo not given) [Deprenyl] (89.4055 µM),0.518
9,CC(O)(CS(=O)(=O)c1ccc(F)cc1)C(=O)Nc1ccc(C#N)c(C(F)(F)F)c1 (stereo not given) [Bicalutamide] (46.4705 µM),0.493
10,C[C@@H]1O[C@@H](O[C@H]2C[C@@H](O)[C@]3(CO)[C@H]4[C@H](O)C[C@]5(C)[C@@H](C6=CC(=O)OC6)CC[C@]5(O)[C@@H]4CC[C@]3(O)C2)[C@H](O)[C@H](O)[C@H]1O [Ouabain] (27.4424 µM),0.521
11,CC(C)NCC(O)c1ccc(N)c(C#N)c1 (stereo not given) [Cimaterol] (91.2039 µM),0.493
12,CN1[C@@H]2CC[C@H]1C[C@@H](OC(=O)C(CO)c1ccccc1)C2 (stereo not given in full) [Atropine sulfate] (69.1138 µM),0.474
13,O=P1(N(CCCl)CCCl)NCCCO1 (stereo not given) [Cyclophosphamide monohydrate] (76.6021 µM),0.501
14,O=c1[nH]c2ccccc2n1CCCN1CCC(n2c(=O)[nH]c3cc(Cl)ccc32)CC1 [Domperidone] (46.957 µM),0.505
15,O=C1C[C@@H]2OCC=C3CN4CC[C@]56c7ccccc7N1[C@H]5[C@H]2[C@H]3C[C@H]46 [Strychnine HCl] (59.8047 µM),0.497
